Reference: publication PMC5540273 (PLoS ONE, 2017)

Columns and labels:
Details in all cases: concentration: 1 μM, replicates: in singlicate; n = 1
DMPK2 = test system: T1, DMPK2
T1 construct: gene CDC42BPG

DMPK = test system: DMPK
DRAK1 = test system: T2, DRAK1
T2 construct: gene STK17A

DRAK2 = test system: T3, DRAK2
T3 construct: gene STK17B

DYRK1A = test system: DYRK1A
DYRK1B = test system: DYRK1B
DYRK2 = test system: DYRK2
EGFR = test system: EGFR
EIF2AK1 = test system: EIF2AK1
EPHA1 = test system: EPHA1
EPHA2 = test system: EPHA2
EPHA3 = test system: EPHA3
EPHA4 = test system: EPHA4
EPHA5 = test system: EPHA5
EPHA6 = test system: EPHA6
EPHA7 = test system: EPHA7
EPHA8 = test system: EPHA8
EPHB1 = test system: EPHB1
EPHB2 = test system: EPHB2
EPHB3 = test system: EPHB3
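Further: KINOMEscan kinase panel screen.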

| Structure (SMILES) | %Inh (DMPK2) [%] | %Inh (DMPK) [%] | %Inh (DRAK1) [%] | %Inh (DRAK2) [%] | %Inh (DYRK1A) [%] | %Inh (DYRK1B) [%] | %Inh (DYRK2) [%] | %Inh (EGFR) [%] | %Inh (EIF2AK1) [%] | %Inh (EPHA1) [%] | %Inh (EPHA2) [%] | %Inh (EPHA3) [%] | %Inh (EPHA4) [%] | %Inh (EPHA5) [%] | %Inh (EPHA6) [%] | %Inh (EPHA7) [%] | %Inh (EPHA8) [%] | %Inh (EPHB1) [%] | %Inh (EPHB2) [%] | %Inh (EPHB3) [%] |
| --- | --- | --- | --- | --- | --- | --- | --- | --- | --- | --- | --- | --- | --- | --- | --- | --- | --- | --- | --- | --- |
| CNc1cc(-c2ccc3c(N)n[nH]c3c2)nc(N)n1 [GSK2224810] | 10 | 0 | 95.3 | 77 | 64 | 43 | 90 | 17 | 0 | 9 | 0 | 27 | 0 | 0 | 0 | 0 | 0 | 23 | 0 | 4 |
| c1ccc(-c2ccnc3[nH]ccc23)cc1 [SB-693578] | 0 | 0 | 8 | 0 | 34 | 0 | 19 | 17 | 6 | 25 | 0 | 0 | 12 | 0 | 0 | 18 | 26 | 13 | 0 | 4 |
| CCn1c(-c2ccccc2)nc2cnccc21 [SB-733416] | 0 | 0 | 32 | 12 | 23 | 0 | 0 | 37 | 0 | 22 | 10 | 0 | 24 | 10 | 29 | 7 | 5 | 7 | 15 | 26 |
| COc1ccc(-c2coc3ccc(-c4nnc(C)o4)cc23)cc1 | 0 | 0 | 0 | 0 | 40 | 0 | 0 | 0 | 0 | 0 | 8 | 17 | 33 | 0 | 26 | 0 | 0 | 0 | 12 | 31 |
| COc1ccc(CSc2nnc(-c3ccc4c(c3)CCO4)o2)cc1 | 0 | 0 | 0 | 3 | 0 | 35 | 0 | 0 | 0 | 0 | 0 | 1 | 18 | 0 | 6 | 0 | 0 | 0 | 0 | 12 |
| CC(=O)c1c(C)c2cnc(Nc3ccc(N4CCNCC4)cn3)nc2n(C2CCCC2)c1=O | 96 | 15 | 8 | 5 | 0 | 0 | 0 | 4 | 0 | 24 | 16 | 0 | 0 | 0 | 0 | 0 | 0 | 0 | 0 | 3 |
| Cc1c(Cn2c3ccccc3n3c(=O)cc(N4CCOCC4)nc23)cccc1C(F)(F)F [GSK2306394] | 0 | 0 | 0 | 0 | 7 | 0 | 14 | 48 | 0 | 0 | 0 | 0 | 0 | 0 | 0 | 7 | 13 | 22 | 0 | 0 |
| CCc1ccc(-c2ccc3c(c2)-c2n[nH]cc2S(=O)(=O)N3C)cc1 | 0 | 0 | 0 | 0 | 0 | 11 | 0 | 0 | 0 | 11 | 2 | 0 | 0 | 5 | 0 | 0 | 0 | 0 | 10 | 0 |
| CC(C)c1cc(-c2ccc3c(N)n[nH]c3c2)nc(N)n1 [GSK2250882] | 0 | 1 | 98.4 | 0 | 28 | 0 | 78 | 17 | 12 | 2 | 17 | 11 | 16 | 0 | 17 | 3 | 8 | 17 | 0 | 29 |
| COC(=O)c1cccc(NC(=O)NC2CCN(c3ccnc(Nc4ccc(OC)cc4)n3)C2)c1 (stereo not drawn) [GSK1379746] | 0 | 0 | 4 | 10 | 11 | 15 | 9 | 31 | 0 | 6 | 6 | 0 | 4 | 0 | 0 | 3 | 12 | 21 | 8 | 5 |
| Cc1ccc(NC(=O)Nc2ccc(Cl)cc2)cc1-c1ccc(C(=O)Nc2ccncc2)cc1 [GSK1398472] | 63 | 0 | 3 | 0 | 19 | 0 | 0 | 24 | 0 | 12 | 43 | 0 | 41 | 2 | 36 | 7 | 34 | 16 | 11 | 25 |
| FC(F)(F)c1ccccc1-c1cc(-c2c[nH]nc2-c2ccccn2)ccn1 [GW679396] | 7 | 16 | 14 | 2 | 0 | 13 | 12 | 0 | 0 | 0 | 0 | 0 | 2 | 0 | 0 | 6 | 17 | 24 | 7 | 2 |
| COc1ccc(Nc2nccc(N3CCC(NC(=O)C(C)c4ccc(Cl)cc4)C3)n2)cc1 (stereo not drawn) [GSK1379735] | 0 | 0 | 8 | 0 | 12 | 0 | 3 | 14 | 77 | 0 | 25 | 9 | 14 | 0 | 11 | 18 | 17 | 13 | 0 | 9 |
| Cc1ccccc1Cn1ccn2c(=O)cc(N3CCOCC3)nc12 [GSK2269905] | 0 | 0 | 0 | 0 | 16 | 0 | 0 | 15 | 8 | 4 | 4 | 0 | 19 | 0 | 14 | 0 | 11 | 10 | 0 | 20 |
| COC(=O)C(NC(=O)NC1CCN(c2ccnc(Nc3ccc(F)cc3)n2)C1)c1ccccc1 (stereo not drawn) [GSK1379712] | 1 | 0 | 2 | 0 | 0 | 17 | 13 | 23 | 0 | 10 | 0 | 0 | 3 | 0 | 2 | 0 | 10 | 10 | 11 | 1 |
| COc1ccc(Nc2nccc(NCCNC(=O)Nc3cc(C)ccc3C)n2)cc1 [GSK1379899] | 0 | 0 | 0 | 0 | 18 | 7 | 2 | 27 | 0 | 5 | 0 | 0 | 17 | 0 | 14 | 3 | 6 | 16 | 0 | 17 |
| COc1ccc(Nc2nccc(N3CCC(NC(=O)C(C)c4ccc(Cl)cc4)CC3)n2)cc1 (stereo not drawn) [GSK1379812] | 6 | 1 | 0 | 0 | 99.2 | 0 | 19 | 0 | 0 | 0 | 7 | 5 | 0 | 0 | 0 | 0 | 9 | 34 | 71 | 1 |
| O=C(Nc1n[nH]c2nc(-c3cccs3)c(Br)cc12)C1CC1 [SB-735297] | 0 | 0 | 25 | 0 | 13 | 0 | 26 | 0 | 0 | 21 | 0 | 0 | 1 | 0 | 17 | 0 | 8 | 0 | 0 | 0 |
| CC[C@@H]1CO[C@H](C(=O)Nc2ccccc2)CN1c1cc(-c2ccc3c(N)n[nH]c3c2)nc(NC)n1 [GSK2376236] | 5 | 0 | 95.3 | 68 | 1 | 0 | 12 | 71 | 0 | 3 | 21 | 13 | 6 | 0 | 9 | 2 | 9 | 8 | 14 | 16 |
| CNCc1ccc2nc(NC(=O)c3ccc(C(C)(C)C)cc3)cn2c1 | 0 | 7 | 11 | 24 | 35 | 0 | 6 | 0 | 4 | 4 | 3 | 0 | 0 | 3 | 0 | 0 | 0 | 0 | 5 | 0 |
| Cc1ccc(NC(=O)Nc2ccccc2F)cc1-c1ccc(C(=O)Nc2ccncc2)cc1 [GSK1398477] | 16 | 3 | 1 | 0 | 26 | 8 | 17 | 24 | 0 | 0 | 31 | 17 | 40 | 14 | 31 | 19 | 52 | 27 | 12 | 22 |
